Rows were chosen to be rich in hits. Some 1.8% of all compounds tested hit in one or more screens of this group.
VLA-4 allo ag – allosterically activates the human VLA-4 integrin; Jurkat cells, LDV-FITC binding, flow cytometry; activation, % at 10 µM (by protocol); 24,000 tested, under 10 active; AID 528;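 active = fluorescent ligand binding to cells raised by more than 40% of the manganese-induced maximum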;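 note: 0% = ligand binding without compound and 100% = manganese-stimulated maximal binding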
S aureus QS inh – S. aureus quorum sensing inhibition; hit rate 0.3% among 24,000; AID 527; S. aureus RN6390 RNAIII-GFP reporter, AIP-induced, flow cytometry 3 h; inhibition, % at 2 µM;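 active = share of bacteria positive for the green fluorescent reporter and its mean brightness both inhibited by 50% or more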;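 note: 0% = AIP-stimulated control and 100% = unstimulated bacteria without AIP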
LNCaP diff act – promotes differentiation of LNCaP prostate cells | flow cytometry side scatter, 4 d | side scatter shift, % at 10 µM | hit rate 0.56% among 24,000;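 active = side scatter shift above 30%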;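 note: androgen-responsive LNCaP prostate cancer cells in charcoal-stripped serum medium; percent of cells past a gate set so DMSO wells show 10% shift; higher shift means more granular cells and more differentiation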
Autofluor Jurkat – compound fluoresces in Jurkat cells, VLA-4 screen interference; compound autofluorescence, flow cytometry; stronger effect = higher value; 1 = vehicle-only cell background; fluorescence ratio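 (tested at 10 µM compound in the well)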; hit rate 0.61% among 24,000; AID 576;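 active = fluorescence ratio above 2.44, which is 1 plus 3 SD of all ratios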;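 note: green fluorescence of cells measured with 488 nm excitation and 530 nm emission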
Proteasome disasm – blocks ATP-dependent breakdown of the yeast 26S proteasome; anti-FLAG beads, GFP-proteasome disassembly, flow cytometry; hit rate 0.2% among 24,000; AID 751; inhibition of disassembly, % (concentration not given with the values);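 active = inhibition of disassembly above about 33%, limit read from the data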;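 note: plate controls were ATP control with full disassembly for no effect and ATP-gamma-S intact proteasomes for full effect; higher percent means more bead fluorescence retained so stronger block of disassembly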
VLA-4 antagonist – inhibitors of LDV-FITC ligand binding to Mn2+-activated human VLA-4 integrin; AID 529; Jurkat cells, LDV-FITC binding with Mn2+, flow cytometry; 100% = Mn2+-driven binding gain fully reversed; inhibition, % at 10 µM (by protocol); hit rate 0.2% among 24,000;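 active = inhibition above 50%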;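 note: 0% = Mn2+ stimulated cells lacking compound and 100% = ligand binding without Mn2+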
* hit, by the source's call.

SMILES | VLA-4 allo ag | S aureus QS inh | LNCaP diff act | Autofluor Jurkat | Proteasome disasm | VLA-4 antagonist
O=C(COc1ccc2ccccc2c1)N1CCN(C2CCN(Cc3ccccc3)CC2)CC1 | 1 | 0 | 46* | 1.1 | 3 | -12
N=C(N)c1c(O)n(C2CCCCC2)c(=O)n(C2CCCCC2)c1=O | -10 | 5 | 10 | 1 | 1 | 15

Bioassay records: PubChem BioAssay, NMMLSC
